# Data from PubChem BioAssay AID493188 (National Center for Advancing Translational Sciences (NCATS), 2011).
# Results filed as inconclusive are left out. Activity calls are given as the source filed them. Calls come from the whole dose curve; as a rule, active = well fitted inhibition curve with a large enough effect; inconclusive = small, poorly fitted or top-dose-only effect; inactive = flat fitted curve, though single readings scatter.
# Target: Galactokinase (Homo sapiens) (UniProt P51570)
# Assay: Confirmation Assay for Inhibitors of Human Galactokinase (GALK): SAR round 2
# Source text: NIH Molecular Libraries Probe Production Centers Network [MLPCN] NIH Chemical Genomics Center [NCGC] MLPCN Grant: R03 MH085689-01 Assay Submitter (PI): Kent Lai (University of Utah School of Medicine, 50 N Mario Capecchi Drive, Salt Lake City, UT 84132) NCGC Assay Overview Inherited deficiency of galactose-1-phosphate uridyltransferase (GALT) can result in a potentially lethal disorder called Classic Galactosemia (OMIM 230400). Several lines of evidence indicate that an elevated level of galactose-1-phosphate (gal-1-p), the product of galactokinase (GALK), is a major, if not sole, pathogenic mechanism in patients with classic galactosemia. Therefore, finding inhibitors of GALK is a potential novel therapy for this inherent metabolic disease and is the long term goal of this project. Active compounds observed in the qHTS GALK assay (AID: 1868) were cherry picked and re-screened for validation. […]
# NCGC Assay Protocol Summary: Three uL/well of ATP-buffer solution (35 uM ATP, 20mM HEPES pH8.0, 5 mM MgCl2, 60 mM NaCl, 1 mM DTT, 0.01% BSA final concentration) was dispensed into 1536-well, assay plates (Greiner, solid white medium-binding plates) with Aurora Discovery BioRAPTR Flying Reagent Dispenser (FRD; Beckton-Dickenson). […] Luminescence was detected with the ViewLux plate reader (Perkin Elmer, Waltham, MA) after 2 min incubation using a 1 sec exposure time and 2x binning.
# Sequence of Galactokinase (Homo sapiens) (P51570 whole entry, looked up): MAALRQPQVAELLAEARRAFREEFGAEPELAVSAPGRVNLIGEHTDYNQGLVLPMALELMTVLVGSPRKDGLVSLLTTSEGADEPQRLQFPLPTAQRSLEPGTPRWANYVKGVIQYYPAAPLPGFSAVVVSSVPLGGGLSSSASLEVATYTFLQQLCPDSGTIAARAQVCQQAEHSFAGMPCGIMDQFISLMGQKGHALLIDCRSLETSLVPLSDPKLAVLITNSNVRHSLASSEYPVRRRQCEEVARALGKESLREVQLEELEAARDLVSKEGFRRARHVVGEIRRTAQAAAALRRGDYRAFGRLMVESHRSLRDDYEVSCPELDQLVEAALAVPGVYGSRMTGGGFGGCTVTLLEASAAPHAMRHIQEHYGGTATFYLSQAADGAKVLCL
compound,measurement,value
CC(=O)OCOCC(=O)OCO[P+](=O)C(OCOC(C)=O)c1cc([N+](=O)[O-])ccc1Oc1ccc(Br)cc1 (stereo unspecified),outcome,inactive
